The values that follow come from the antibiotic and cytotoxicity screens of Wong et al. (2023).

Among all 39,000 compounds or so, about 500 (1.3%) were called active. Many of the other results were omitted from the sample, so actives are more common in it than they were.

The experiment relates to S. aureus RN4220. Description: growth inhibition call (relative growth <= 0.2). The following applies: 50 µM.
For the compound `CC(=O)NN1Cc2ccccc2C1=N`, the growth inhibition call is “inactive”.
Turning to `c1nc(N2CCN3CCC[C@H]3C2)c2[nH]cnc2n1`, the growth inhibition call is “inactive”.
With `C[C@@]12NC(=O)CN1CCc1ccccc12` the entry was “inactive”; with `CCCC12CNCC(C)(CNC1)C2=O`, “inactive”; with `O[C@H]1[C@H](O)[C@@H](O)CN2CC[C@H](O)[C@H]12`, “inactive”.
As for `CN(C)C(=O)CCC(=O)N1C[C@H]2C[C@@H]1CN2`, the growth inhibition call was “inactive”.
As for `CCNS(=O)(=O)C(F)(F)C(F)(F)C(F)(F)C(F)(F)C(F)(F)C(F)(F)C(F)(F)C(F)(F)F`, the growth inhibition call was “inactive”.
Take `Cc1[nH]c2ccc(O)cc2c1CCN`: the growth inhibition call is “inactive”.
`CC1=CC(=O)c2c(O)cccc2C1=O`: the growth inhibition call was “active”.
To `O=C([O-])Cc1ccccc1.[Na+]` belongs “inactive”; to `Oc1ccc(Cl)cc1Cc1cc(Cl)ccc1O`, “inactive”.
In the case of `COP(=S)(OC)Oc1cc(Cl)c(Cl)cc1Cl`, the growth inhibition call is “active”.
Consider `CN(C)[C@@H]1C(=O)[C@H](C(N)=O)C(=O)[C@@]2(O)C(=O)[C@@H]3C(=O)c4c(O)cccc4[C@@](C)(O)[C@H]3C[C@@H]12`, for which the growth inhibition call is “active”.
As to `C[C@H]1O[C@H](C[N+](C)(C)C)C[C@@H]1O`, the growth inhibition call is “inactive”.
On to `Cc1noc(C)c1CN1CCNCC1`, for which the growth inhibition call is “inactive”.
Regarding `CCCCS(=O)(=O)N1C[C@H]2CNC[C@@H]2C1`, the growth inhibition call is “inactive”.
`CC12CCC(O)CC1CCC1C2CC(O)C2(C)C(C3=CC(=O)OC3)CCC12O` (stereo not drawn): the growth inhibition call is “inactive”.
As to `CC(C)(C)C(=O)C(Oc1ccc(Cl)cc1)n1cncn1` (stereo not drawn), the growth inhibition call was “inactive”.
On to `C=C(C)[C@@H]1CCC(C)=C[C@H]1c1c(OC)cc(C)cc1OC`, for which the growth inhibition call is “inactive”.
Take `NCCc1nnc2n1CCCCC2`: the growth inhibition call is “inactive”.
With `CCCCOC(=O)C1=CC(=O)CC(C)(C)O1` the entry was “inactive”.
Consider `COCCCNC(=O)C1[C@@H]2CC[C@H]1CNC2` (stereo partly drawn), for which the growth inhibition call is “inactive”.
With `CC(=O)[O][Hg][c]1ccccc1`, the growth inhibition call was “inactive”.
To `CCOP(=S)(OCC)Oc1nc(Cl)c(Cl)cc1Cl` belongs “inactive”.
On to `O=[N+]([O-])C(Br)(CO)CO` [listing 2 of 2 here], for which the growth inhibition call was “active”.
As for `CC[C@@]1(O)C[C@H](O[C@H]2C[C@H](N(C)C)[C@H](O)[C@H](C)O2)c2c(cc3c(c2O)C(=O)c2c(O)ccc(O)c2C3=O)[C@H]1C(=O)OC`, the growth inhibition call is “inactive”.
With `[O-][n+]1ccccc1[S][Zn][S]c1cccc[n+]1[O-]`, the growth inhibition call was “active”.
On to `NC(=O)[C@H]1CNC(=O)C1`, for which the growth inhibition call is “inactive”.
For the compound `O=C(c1ccccc1)C12CN3CN(CN(C3)C1)C2`, the growth inhibition call is “inactive”.
Turning to `C[C@@H](CN)CC(=O)O`, the growth inhibition call is “inactive”.
As for `Cc1ccc(OC(=O)N(C)C[C@H]2OCc3ccccc3-c3c(n(C)c4ccccc34)C(=O)N([C@@H](C)CO)C[C@@H]2C)cc1`, the growth inhibition call is “inactive”.
In the case of `CCN(CC)S(=O)(=O)c1ccc(Cn2nc(C(=O)Nc3ccc(N4CCCCC4)cc3)c3ccccc32)cc1`, the growth inhibition call is “inactive”.
With `C1CC2(CCN1)OCCO2`, the growth inhibition call was “inactive”.
Take `CC(=O)N[C@@H]1[C@H](O[C@@H]2O[C@H](C[C@@H](O)[C@H]3O[C@@H](n4ccc(=O)[nH]c4=O)[C@H](O)[C@@H]3O)[C@H](O)[C@H](O)[C@H]2NC(=O)/C=C/CCCCCCCCC(C)C)O[C@@H](CO)[C@H](O)[C@H]1O`: the growth inhibition call was “active”.
As to `COP(=S)(OC)Oc1ccc(Sc2ccc(OP(=S)(OC)OC)cc2)cc1`, the growth inhibition call was “inactive”.
With `CN[C@@H]1[C@@H](O)[C@@H](O[C@@H]2[C@@H](O)[C@H](O[C@H]3O[C@H](CN)CC[C@H]3N)[C@@H](N)C[C@H]2N)OC[C@]1(C)O.CN[C@@H]1[C@@H](O)[C@@H](O[C@@H]2[C@@H](O)[C@H](O[C@H]3O[C@H]([C@@H](C)N)CC[C@H]3N)[C@@H](N)C[C@H]2N)OC[C@]1(C)O.CN[C@@H]1[C@@H](O)[C@@H](O[C@@H]2[C@@H](O)[C@H](O[C@H]3O[C@H]([C@@H](C)NC)CC[C@H]3N)[C@@H](N)C[C@H]2N)OC[C@]1(C)O` the entry was “inactive”; with `C[C@@H](N)Cc1c[nH]c2ccc(O)cc12`, “inactive”; with `c1ccc2sc(C3(N4CCCC4)CCCCC3)cc2c1`, “inactive”.
As to `CC(C)[C@@H]1NC[C@@H]2CCCN2C1=O`, the growth inhibition call is “inactive”.
As for `CO[C@H]1[C@@H](O)C[C@@H](O[C@H]2[C@@H](O)C[C@@H](O[C@H]3[C@@H](O)C[C@@H](O[C@H]4CC[C@@]5(C)[C@@H](CC[C@H]6[C@@H]5C[C@@H](O)[C@@]5(C)[C@H](C7=CC(=O)OC7)CC[C@@]65O)C4)O[C@@H]3C)O[C@@H]2C)O[C@@H]1C`, the growth inhibition call was “inactive”.
Take `CN(C)C(=S)SSC(=S)N(C)C`: the growth inhibition call was “active”.
`CC1=C2CC3C(CC=C4CC(O)CCC43C)C2CCC12OC1CC(C)CNC1C2C` (stereo not drawn): the growth inhibition call is “inactive”.
As to `O=C1[O][SbH]23[O]C(=O)C([O]2)C2[O][SbH]4([O]C(=O)C([O]4)C1[O]3)[O]C2=O`, the growth inhibition call was “inactive”.
Consider `C=C(CCCCCCCCCCCCCCCC)OOC[C@@H](COP(=O)(ON)O[C@@H]1[C@H](O)[C@H](O)[C@@H](OP(=O)(O)ON)[C@H](OP(=O)(O)ON)[C@H]1O)OOC(=C)CC/C=C/C/C=C/C/C=C/C/C=C/CCCCC` (stereo partly drawn), for which the growth inhibition call is “inactive”.
`C[C@H](O)[C@@]12[C@H]3CC=C[C@@H]1N2CC3` (stereo partly drawn): the growth inhibition call was “inactive”.
On to `CC(C)[C@@H](Br)C(=O)NC(N)=O`, for which the growth inhibition call was “inactive”.
As for `O=[N+]([O-])c1cc(O)c(O)c([N+](=O)[O-])c1`, the growth inhibition call is “inactive”.
As for `C[C@@H]1CN([C@@H](C)CO)C(=O)CCCn2cc(nn2)CO[C@@H]1CN(C)C(=O)Oc1cccc2ccccc12`, the growth inhibition call is “inactive”.
To `CC(C)CC(CN)CC(=O)O` (stereo not drawn) belongs “inactive”; to `CCCC(=O)c1c(O)[nH]c(=O)[nH]c1=O`, “inactive”.
Regarding `CC=Cc1ccc2c(c1)OCO2`, the growth inhibition call was “inactive”.
As for `C[C@H]1CN([C@@H](C)CO)C(=O)CCCn2nncc2CO[C@H]1CN(C)C(=O)Oc1ccc2ccccc2c1`, the growth inhibition call was “inactive”.
To `CC(C)[N+](C)(CCC(C(N)=O)(c1ccccc1)c1ccccc1)C(C)C.[I-]` belongs “inactive”; to `CC(=O)[O][Cd][O]C(C)=O`, “active”.
Take `CCn1cnc2c(Nc3cccc(Cl)c3)nc(N[C@@H]3CCCC[C@@H]3N)nc21`: the growth inhibition call was “inactive”.
To `O=C1C=CC(=O)c2c(O)cccc21` belongs “inactive”; to `COc1ccc2c(c1)C[C@H](N)C2`, “inactive”.
Take `C=C1[C@@H](C)[C@H]2[C@H](Cc3ccccc3)NC(=O)[C@]23[C@H](OC(C)=O)/C=C/[C@](C)(O)C(=O)[C@@H](C)C/C=C/[C@H]3[C@@H]1O`: the growth inhibition call is “inactive”.
To `Cc1cc[n+](C)cc1` belongs “inactive”; to `O=[N+]([O-])C(Br)(CO)CO` [listing 1 of 2 here], “active”.
On to `CCC1(C2OC(C3OC(O)(CO)C(C)CC3C)CC2C)CCC(C2(C)CCC3(CC(O)C(C)C(C(C)C(OC)C(C)C(=O)[O-])O3)O2)O1.[Na+]` (stereo not drawn), for which the growth inhibition call is “active”.
With `CC1=C(O)C(=O)C=C2C1=CC=C1C2(C)CCC2(C)C3CC(C)(C(=O)O)CCC3(C)CCC12C` (stereo not drawn) the entry was “inactive”; with `Cc1cc2c(C(C)C)c(O)c(O)c(C=O)c2c(O)c1-c1c(C)cc2c(C(C)C)c(O)c(O)c(C=O)c2c1O`, “inactive”.
With `O=C1O[C@H]2CN[C@@H]1C2` the entry was “inactive”; with `OCC(Br)(Br)Br`, “inactive”; with `Oc1ccccc1-c1ccccc1O`, “inactive”.
With `CC(=CCn1c[n+](C)c2c(N)ncnc21)CCC1(C)C(C)CCC2(C)C(C)=CCCC21.[Cl-]` (stereo not drawn) the entry was “active”.
For the compound `CC[C@@H](C(=O)[C@@H](C)[C@@H](O)[C@H](C)[C@@H]1O[C@@H]([C@@H](CC)C(=O)O)CC[C@@H]1C)[C@H]1O[C@]2(C=C[C@@H](O)[C@]3(CC[C@@](C)([C@H]4CC[C@](O)(CC)[C@H](C)O4)O3)O2)[C@H](C)C[C@@H]1C`, the growth inhibition call was “active”.
`COC(=O)C[C@@H]1CC[C@@H]2NC[C@H](O)COC[C@H]2O1`: the growth inhibition call is “inactive”.
Turning to `CNc1ccc(C(=O)C[C@@H](O)CC[C@@H](C)[C@H]2OC(=O)C[C@@H](O)CC(=O)C[C@@H](O)C[C@@H](O)C[C@@H](O)C[C@@H](O)C[C@@]3(O)C[C@@H](O)[C@H](C(=O)OC)[C@@H](C[C@@H](O[C@@H]4O[C@H](C)[C@@H](O)[C@H](N)[C@@H]4O)\C=C/C=C\C=C/C=C\C=C/C=C\C=C/[C@@H]2C)O3)cc1`, the growth inhibition call was “inactive”.
On to `O.O.O.O=C([O-])C1[O][Sb]2[O]C(=O)C([O]2)C(C(=O)[O-])[O][Sb]2[O]C(=O)C1[O]2.[K+].[K+]` (stereo not drawn), for which the growth inhibition call was “inactive”.
For the compound `N[C@@]1(C(=O)O)CC[C@@H](C(=O)O)C1.N[C@]1(C(=O)O)CC[C@H](C(=O)O)C1`, the growth inhibition call was “inactive”.
Consider `CNC1C(O)C(OC2C(N)CC(N)C(OC3OC(C(C)O)C(O)C(O)C3N)C2O)OCC1(C)O` (stereo not drawn), for which the growth inhibition call was “active”.
Turning to `O=C1C=C2C(=CCOC2O)O1` (stereo not drawn), the growth inhibition call is “active”.
`CC[C@@H](C)C(=O)O[C@H]1[C@H](O)[C@H]2[C@@H](CN3C[C@@H](C)CC[C@@H]3[C@@]2(C)O)[C@H]2C[C@]34O[C@]5(O)[C@@H](OC(=O)[C@@](C)(O)CC)CC[C@@]3(C)[C@@H]5[C@@H](OC(C)=O)[C@@H](OC(C)=O)[C@@H]4[C@@]21O`: the growth inhibition call is “inactive”.
On to `CCC(COC(=O)c1cc(OC)c(OC)c(OC)c1)(c1ccccc1)N(C)C.O=C(O)C=CC(=O)O` (stereo not drawn), for which the growth inhibition call was “inactive”.
`c1ccc2cc3c(cc2c1)-c1cccc2cccc-3c12`: the growth inhibition call was “inactive”.
Regarding `CC(=O)[O][PbH2][O]C(C)=O`, the growth inhibition call is “inactive”.
With `Cl.Oc1noc2c1CCNC2`, the growth inhibition call was “inactive”.
With `Oc1ccccc1N1CCNCC1` the entry was “inactive”; with `CCCCCCCCCC(=O)O[C@@H]1[C@@H](C)[C@]2(O)[C@@H](C=C(CO)C[C@]3(O)C(=O)C(C)=C[C@@H]23)[C@@H]2C(C)(C)[C@@]12OC(=O)CCCCCCCCC`, “inactive”; with `CN(C)[C@@H]1C(=O)C(C(N)=O)=C(O)[C@@]2(O)C(O)=C3C(=O)c4c(O)cccc4[C@](C)(O)[C@H]3C[C@@H]12`, “active”.
With `Cn1ncnc2c(=O)n(C)c(=O)nc1-2` the entry was “inactive”; with `O=C1C=C2C(=CCO[C@@H]2O)O1`, “inactive”; with `CCCCOC(=O)c1ccccc1C(=O)OCCCC`, “inactive”.
For `Clc1cc2c(cc1Cl)Oc1cc(Cl)c(Cl)cc1O2`, the growth inhibition call is “inactive”.
Regarding `C[C@@H]1CN([C@H](C)CO)C(=O)CCCn2nncc2CO[C@@H]1CN(C)C(=O)Oc1ccc2ccccc2c1`, the growth inhibition call is “inactive”.
In the case of `COc1ccc(CN2CCNCC2)c(OC)c1OC.Cl.Cl`, the growth inhibition call was “inactive”.
As for `CO[C@@H]1C=C[C@@H]2[C@H]1N2CCCO` (stereo partly drawn), the growth inhibition call was “inactive”.
For the compound `CC(=O)OC1CC(OC2C(O)CC(OC3C(O)CC(OC4CCC5(C)C(CCC6C5CC(O)C5(C)C(C7=CC(=O)OC7)CCC65O)C4)OC3C)OC2C)OC(C)C1OC1OC(CO)C(O)C(O)C1O` (stereo not drawn), the growth inhibition call is “inactive”.
As to `C[C@H]1O[C@H](O[C@H]2[C@H](O)[C@@H](O)[C@@H](O)[C@H](O)[C@@H]2O)[C@@H](N)C[C@@H]1NC(=N)C(=O)O`, the growth inhibition call was “inactive”.
For the compound `COc1cccc2c1C(=O)c1c(O)c3c(c(O)c1C2=O)C[C@@](O)(C(=O)CO)C[C@@H]3O[C@H]1C[C@H](N2CCO[C@H](OC)C2)[C@H](O)[C@H](C)O1`, the growth inhibition call was “active”.
Regarding `CCCC[C@@H](C)[C@@H](OC(=O)C[C@@H](CC(=O)O)C(=O)O)[C@H](C[C@@H](C)C[C@H](O)CCCC[C@@H](O)C[C@H](O)[C@H](C)N)OC(=O)C[C@@H](CC(=O)O)C(=O)O`, the growth inhibition call was “inactive”.
